# In the supplement of paper PMC9023506:
# Structures can show the parent of a compound that is named as a salt.
# Assays:
# Conditions in all cases: 10 µM; exposure time: 3 h pre-incubation + 3 h imaging
# [1] = system: Danio rerio larvae (5 dpf); experiment: habituation to 1-s acoustic pulses, difference vs DMSO (percentage points (treated minus DMSO)); higher = more of the behaviour than the DMSO vehicle control
# How it was run: (§1)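 Library drugs were diluted 1000× from DMSO stocks into egg water to reach 10 µM and applied to 5-dpf wild-type zebrafish larvae in 96-well ProxiPlates, 48 larvae per drug. The larvae stayed exposed for 3 h before imaging and for the 3 h of imaging at 28.5 °C. Behaviour scores, given in percentage points, are the treated mean minus the vehicle mean for movement and upper-half location.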
# [2] = system: Danio rerio larvae (5 dpf); experiment: optomotor response to red moving lines, difference vs DMSO (percentage points (treated minus DMSO)); higher = more of the behaviour than the DMSO vehicle control
# How it was run: as §1
# [3] = system: Danio rerio larvae (5 dpf); experiment: startle response to 20-s acoustic pulses, difference vs DMSO (percentage points (treated minus DMSO)); higher = more of the behaviour than the DMSO vehicle control
# How it was run: as §1
# [4] = system: Danio rerio larvae (5 dpf); experiment: optomotor response to fast red moving lines, difference vs DMSO (percentage points (treated minus DMSO)); higher = more of the behaviour than the DMSO vehicle control
# How it was run: as §1
# [5] = system: Danio rerio larvae (5 dpf); experiment: activity during period 15 (no stimuli), difference vs DMSO (percentage points (treated minus DMSO)); higher = more of the behaviour than the DMSO vehicle control
# How it was run: as §1
# [6] = system: Danio rerio larvae (5 dpf); experiment: optomotor response to green moving lines, difference vs DMSO (percentage points (treated minus DMSO)); higher = more of the behaviour than the DMSO vehicle control
# How it was run: as §1
# [7] = system: Danio rerio larvae (5 dpf); experiment: excitability to 1-s acoustic pulses, difference vs DMSO (percentage points (treated minus DMSO)); higher = more of the behaviour than the DMSO vehicle control
# How it was run: as §1
# [8] = system: Danio rerio larvae (5 dpf); experiment: optomotor response to blue moving lines, difference vs DMSO (percentage points (treated minus DMSO)); higher = more of the behaviour than the DMSO vehicle control
# How it was run: as §1
compound,measurement,setting,value
OC(CNCC(O)C1CCc2cc(F)ccc2O1)C1CCc2cc(F)ccc2O1 (stereo not drawn) [Nebivolol hydrochloride],habituation to 1-s acoustic pulses,[1],-9.34
same,optomotor response to red moving lines,[2],-16.2
same,startle response to 20-s acoustic pulses,[3],-6.21
same,optomotor response,[4],-19.6
CCOC(=O)C1=C(COCCN)NC(C)=C(C(=O)OC)C1c1ccccc1Cl (stereo not drawn) [Amlodipine besylate],optomotor response to red moving lines,[2],-1.08
same,activity during period 15,[5],3.16
same,startle response to 20-s acoustic pulses,[3],0.195
COc1cc(Nc2c(C#N)cnc3cc(OCCCN4CCN(C)CC4)c(OC)cc23)c(Cl)cc1Cl [Bosutinib],habituation to 1-s acoustic pulses,[1],0.4
same,optomotor response to red moving lines,[2],3.82
same,activity during period 15,[5],-11.7
Nc1nc(NC2CC2)c2ncn([C@H]3C=C[C@@H](CO)C3)c2n1 [Abacavir hemisulfate],habituation to 1-s acoustic pulses,[1],3.08
same,optomotor response to red moving lines,[2],-1.56
same,activity during period 15,[5],-3.3
same,optomotor response to green moving lines,[6],6.07
same,startle response to 20-s acoustic pulses,[3],6.56
CCCCNc1cc(C(=O)O)cc(S(N)(=O)=O)c1Oc1ccccc1 [Bumetanide],habituation to 1-s acoustic pulses,[1],-0.875
same,excitability to 1-s acoustic pulses,[7],3.02
same,optomotor response to red moving lines,[2],19.3
CC(C)[C@H]1CC[C@H](C(=O)N[C@H](Cc2ccccc2)C(=O)O)CC1 [Nateglinide],excitability to 1-s acoustic pulses,[7],1.64
same,optomotor response to red moving lines,[2],12.8
CN(CCOc1ccc(NS(C)(=O)=O)cc1)CCc1ccc(NS(C)(=O)=O)cc1 [Dofetilide],excitability to 1-s acoustic pulses,[7],4.42
same,activity during period 15,[5],-9.09
same,optomotor response to blue moving lines,[8],-7.25
same,optomotor response to green moving lines,[6],0.112
CS(=O)(=O)CCNCc1ccc(-c2ccc3ncnc(Nc4ccc(OCc5cccc(F)c5)c(Cl)c4)c3c2)o1 [Lapatinib],habituation to 1-s acoustic pulses,[1],-1.43
same,activity during period 15,[5],-13.3
same,optomotor response to blue moving lines,[8],6.39
same,optomotor response to green moving lines,[6],0.954
same,startle response to 20-s acoustic pulses,[3],-0.481
CN(C)CCC[C@@]1(c2ccc(F)cc2)OCc2cc(C#N)ccc21 [Escitalopram oxalate],excitability to 1-s acoustic pulses,[7],14.4
same,optomotor response to red moving lines,[2],-7.88
same,optomotor response to green moving lines,[6],1.9
Cc1nc(-c2ccc(OCC(C)C)c(C#N)c2)sc1C(=O)O [Febuxostat],optomotor response to red moving lines,[2],-1.5
same,optomotor response to green moving lines,[6],-4.77
same,optomotor response,[4],8.02
C#CCN[C@@H]1CCc2ccccc21 [Rasagiline mesylate],habituation to 1-s acoustic pulses,[1],2.65
same,optomotor response to red moving lines,[2],16.9
same,activity during period 15,[5],-1.03
same,optomotor response,[4],0.354
CC/C(=C(\c1ccccc1)c1ccc(OCCN(C)C)cc1)c1ccccc1 [Tamoxifen citrate],optomotor response to blue moving lines,[8],-14.3
same,optomotor response to green moving lines,[6],-10
same,optomotor response,[4],-8.84
C[C@H](Cc1cc2c(c(C(N)=O)c1)N(CCCO)CC2)NCCOc1ccccc1OCC(F)(F)F [Silodosin],excitability to 1-s acoustic pulses,[7],21.7
same,optomotor response to blue moving lines,[8],15.7
Cc1cn([C@H]2C=C[C@@H](CO)O2)c(=O)[nH]c1=O [Stavudine],habituation to 1-s acoustic pulses,[1],-0.918
same,activity during period 15,[5],-0.445
same,optomotor response to green moving lines,[6],1.24
same,optomotor response,[4],-8.38
CC(C)C(=O)OCC(=O)[C@@]12O[C@H](C3CCCCC3)O[C@@H]1C[C@H]1[C@@H]3CCC4=CC(=O)C=C[C@]4(C)[C@H]3[C@@H](O)C[C@@]12C [Ciclesonide],excitability to 1-s acoustic pulses,[7],4.96
same,activity during period 15,[5],-5.84
same,optomotor response to green moving lines,[6],-7.98
CCCCC(=O)N(Cc1ccc(-c2ccccc2-c2nnn[nH]2)cc1)[C@H](C(=O)O)C(C)C [Valsartan],optomotor response to green moving lines,[6],4.22
same,optomotor response,[4],-0.58
CC(C)Nc1cccnc1N1CCN(C(=O)c2cc3cc(NS(C)(=O)=O)ccc3[nH]2)CC1 [Delavirdine mesylate],activity during period 15,[5],-4.9
same,optomotor response to green moving lines,[6],-4.7
same,optomotor response,[4],-17
COc1ccccc1Oc1c(NS(=O)(=O)c2ccc(C(C)(C)C)cc2)nc(-c2ncccn2)nc1OCCO [Bosentan],activity during period 15,[5],-4.44
same,optomotor response to blue moving lines,[8],-2.84
CCC(=O)O[C@]1(C(=O)SCF)[C@H](C)C[C@H]2[C@@H]3C[C@H](F)C4=CC(=O)C=C[C@]4(C)[C@@]3(F)[C@@H](O)C[C@@]21C [Fluticasone propionate],habituation to 1-s acoustic pulses,[1],3.04
same,optomotor response to blue moving lines,[8],-10.1
same,optomotor response to green moving lines,[6],2.35
same,startle response to 20-s acoustic pulses,[3],-3.1
same,optomotor response,[4],-7.85
O=c1n(CCCN2CCN(c3cccc(Cl)c3)CC2)nc2ccccn12 [Trazodone hydrochloride],activity during period 15,[5],1.62
same,optomotor response to green moving lines,[6],1.17
same,startle response to 20-s acoustic pulses,[3],2.64
O=C(O)c1cc(/N=N/c2ccc(S(=O)(=O)Nc3ccccn3)cc2)ccc1O [Sulfasalazine],habituation to 1-s acoustic pulses,[1],0.389
same,excitability to 1-s acoustic pulses,[7],-0.736
same,activity during period 15,[5],15.3
same,optomotor response to green moving lines,[6],0.416
O=C(c1ccc(OCCN2CCCCC2)cc1)c1c(-c2ccc(O)cc2)sc2cc(O)ccc12 [Raloxifene hydrochloride],optomotor response to blue moving lines,[8],-2.86
same,optomotor response,[4],-14.5
CC(C)n1c(/C=C/C(O)CC(O)CC(=O)O)c(-c2ccc(F)cc2)c2ccccc21 (stereo not drawn) [Fluvastatin sodium],excitability to 1-s acoustic pulses,[7],3.77
same,optomotor response to blue moving lines,[8],-4.94
CCc1c2c(nc3ccc(OC(=O)N4CCC(N5CCCCC5)CC4)cc13)-c1cc3c(c(=O)n1C2)COC(=O)[C@]3(O)CC,habituation to 1-s acoustic pulses,[1],10.3
same,excitability to 1-s acoustic pulses,[7],6.46
same,optomotor response to blue moving lines,[8],1.97
same,optomotor response,[4],0.47
CC(C)c1nc(N(C)S(C)(=O)=O)nc(-c2ccc(F)cc2)c1/C=C/[C@@H](O)C[C@@H](O)CC(=O)O [Rosuvastatin calcium],excitability to 1-s acoustic pulses,[7],-0.497
same,optomotor response to green moving lines,[6],2.28
Nc1ncn([C@@H]2O[C@H](CO)[C@@H](O)[C@H]2O)c(=O)n1 [5-Azacytidine],optomotor response to blue moving lines,[8],8.76
same,optomotor response to green moving lines,[6],1.33
same,startle response to 20-s acoustic pulses,[3],2.64
N#Cc1ccc(C(c2ccc(C#N)cc2)n2cncn2)cc1 [Letrozole],habituation to 1-s acoustic pulses,[1],2.44
same,activity during period 15,[5],0.514
same,optomotor response to blue moving lines,[8],2.11
same,optomotor response,[4],4.75
COc1ccc(C[C@@H](C)NC[C@H](O)c2ccc(O)c(NC=O)c2)cc1 [Arformoterol tartrate],habituation to 1-s acoustic pulses,[1],-3.34
same,activity during period 15,[5],46.5
same,optomotor response to blue moving lines,[8],-4.26
COc1ccc(-c2ccc3cc(C(=O)O)ccc3c2)cc1C12CC3CC(CC(C3)C1)C2 [Adapalene],optomotor response to blue moving lines,[8],-1.19
same,optomotor response to green moving lines,[6],-2.82
same,optomotor response,[4],-11.7
